Measurements from the supplement of paper PMC11732987, “Enantioselective OTUD7B fragment discovery through chemoproteomics screening and high-throughput optimisation” (Communications Chemistry, 2025).

Experiments:
Assay in all cases: log2 ratio of Biotin-Ahx-Ub-VS probe labelling (fragment/DMSO); higher = less target engagement (more negative = stronger competition), active = hit call of the paper (q ≤ 0.05, log2 ratio ≤ -1)
Conditions in all cases: compound concentration: 200 uM; treatment time: 3 h
[1] = target: T1, USP42 (UniProt Q9H9J4)
T1 sequence (whole entry): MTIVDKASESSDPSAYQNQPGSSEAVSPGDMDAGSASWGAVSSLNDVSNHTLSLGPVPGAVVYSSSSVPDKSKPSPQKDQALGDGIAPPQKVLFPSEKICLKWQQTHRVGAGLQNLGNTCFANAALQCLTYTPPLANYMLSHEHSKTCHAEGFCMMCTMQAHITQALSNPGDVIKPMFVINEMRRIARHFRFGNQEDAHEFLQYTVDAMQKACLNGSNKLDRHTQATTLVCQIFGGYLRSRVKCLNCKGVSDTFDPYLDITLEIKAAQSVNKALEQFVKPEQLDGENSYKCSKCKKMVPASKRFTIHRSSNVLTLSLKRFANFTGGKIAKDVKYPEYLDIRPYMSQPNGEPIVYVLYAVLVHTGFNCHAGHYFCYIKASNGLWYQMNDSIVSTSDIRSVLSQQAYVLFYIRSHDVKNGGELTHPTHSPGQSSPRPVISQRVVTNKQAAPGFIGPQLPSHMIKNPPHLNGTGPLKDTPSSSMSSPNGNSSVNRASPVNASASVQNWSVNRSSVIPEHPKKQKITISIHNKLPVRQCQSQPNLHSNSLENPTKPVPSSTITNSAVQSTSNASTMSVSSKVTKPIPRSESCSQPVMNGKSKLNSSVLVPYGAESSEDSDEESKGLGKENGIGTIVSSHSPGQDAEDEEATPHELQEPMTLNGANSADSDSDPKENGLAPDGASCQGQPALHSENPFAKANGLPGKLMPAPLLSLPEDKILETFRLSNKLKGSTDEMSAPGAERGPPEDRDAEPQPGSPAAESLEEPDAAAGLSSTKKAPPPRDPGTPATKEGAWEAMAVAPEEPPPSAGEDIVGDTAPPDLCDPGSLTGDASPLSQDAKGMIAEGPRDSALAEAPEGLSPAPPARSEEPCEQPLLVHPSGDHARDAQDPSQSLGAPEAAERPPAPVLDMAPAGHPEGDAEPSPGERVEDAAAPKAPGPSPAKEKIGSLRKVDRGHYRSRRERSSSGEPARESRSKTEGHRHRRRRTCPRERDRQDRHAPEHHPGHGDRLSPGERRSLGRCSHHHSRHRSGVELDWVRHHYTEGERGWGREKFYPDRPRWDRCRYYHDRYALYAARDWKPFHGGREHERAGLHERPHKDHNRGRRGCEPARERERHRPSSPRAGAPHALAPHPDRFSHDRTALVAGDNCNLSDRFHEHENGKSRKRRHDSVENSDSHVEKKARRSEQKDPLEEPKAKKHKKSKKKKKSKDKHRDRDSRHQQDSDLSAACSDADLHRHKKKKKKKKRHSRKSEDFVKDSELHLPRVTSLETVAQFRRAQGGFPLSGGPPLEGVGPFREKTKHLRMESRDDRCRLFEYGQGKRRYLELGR
How it was run: (§1)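 Fragment (200 µM) or vehicle was incubated for 3 h with triplicate HEK293T lysate samples of 495 µg, which were then treated with Biotin-Ahx-Ub-VS at 0.5 µM final for 1 h. Labelled DUBs were enriched on NeutrAvidin, digested with LysC and trypsin, and analysed by diaPASEF LC-MS/MS. Values are average log2 fragment/vehicle ratios from an unpaired t-test on global-median-normalised Spectronaut label-free quantities, using proteins with ≥2 unique peptides.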

[2] = target: USP46 (UniProt P62068)
How it was run: as §1

[3] = target: T2, USP47 (UniProt Q96K76)
T2 sequence (whole entry): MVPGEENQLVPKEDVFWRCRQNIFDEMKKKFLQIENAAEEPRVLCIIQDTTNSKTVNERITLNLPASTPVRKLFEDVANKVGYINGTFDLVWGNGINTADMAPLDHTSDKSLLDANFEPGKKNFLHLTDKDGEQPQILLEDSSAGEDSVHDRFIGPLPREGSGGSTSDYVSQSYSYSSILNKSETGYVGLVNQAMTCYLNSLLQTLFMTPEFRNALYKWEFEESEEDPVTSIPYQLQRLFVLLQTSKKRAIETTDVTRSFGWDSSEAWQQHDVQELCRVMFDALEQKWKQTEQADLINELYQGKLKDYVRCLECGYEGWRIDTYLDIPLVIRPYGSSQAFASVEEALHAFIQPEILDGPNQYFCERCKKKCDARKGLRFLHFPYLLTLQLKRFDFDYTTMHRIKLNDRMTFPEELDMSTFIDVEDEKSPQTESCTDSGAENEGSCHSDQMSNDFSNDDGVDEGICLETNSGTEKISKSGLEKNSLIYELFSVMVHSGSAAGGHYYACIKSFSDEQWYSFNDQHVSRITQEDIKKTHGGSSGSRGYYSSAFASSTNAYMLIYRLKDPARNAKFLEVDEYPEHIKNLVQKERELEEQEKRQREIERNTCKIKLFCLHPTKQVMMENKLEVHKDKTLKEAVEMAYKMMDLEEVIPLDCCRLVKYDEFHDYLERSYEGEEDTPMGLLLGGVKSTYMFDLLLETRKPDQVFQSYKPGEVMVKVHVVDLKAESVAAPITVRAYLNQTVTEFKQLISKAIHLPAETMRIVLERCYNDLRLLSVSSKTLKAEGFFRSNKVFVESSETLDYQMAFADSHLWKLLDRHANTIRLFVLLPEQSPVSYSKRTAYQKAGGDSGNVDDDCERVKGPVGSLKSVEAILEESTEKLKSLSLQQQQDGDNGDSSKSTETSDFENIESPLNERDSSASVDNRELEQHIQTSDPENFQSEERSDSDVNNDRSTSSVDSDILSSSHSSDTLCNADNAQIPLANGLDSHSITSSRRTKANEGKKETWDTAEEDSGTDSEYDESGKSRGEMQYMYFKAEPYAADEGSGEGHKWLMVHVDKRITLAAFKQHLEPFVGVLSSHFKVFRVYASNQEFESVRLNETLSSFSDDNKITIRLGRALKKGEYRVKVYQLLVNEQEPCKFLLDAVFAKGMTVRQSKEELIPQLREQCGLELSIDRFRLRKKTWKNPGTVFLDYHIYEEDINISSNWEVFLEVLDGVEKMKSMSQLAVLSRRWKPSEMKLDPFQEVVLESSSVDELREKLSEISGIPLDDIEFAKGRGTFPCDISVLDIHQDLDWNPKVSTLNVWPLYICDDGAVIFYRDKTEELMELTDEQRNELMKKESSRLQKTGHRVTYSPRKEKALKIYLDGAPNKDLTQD
How it was run: as §1

[4] = target: T3, USP48 (UniProt Q86UV5)
T3 sequence (whole entry): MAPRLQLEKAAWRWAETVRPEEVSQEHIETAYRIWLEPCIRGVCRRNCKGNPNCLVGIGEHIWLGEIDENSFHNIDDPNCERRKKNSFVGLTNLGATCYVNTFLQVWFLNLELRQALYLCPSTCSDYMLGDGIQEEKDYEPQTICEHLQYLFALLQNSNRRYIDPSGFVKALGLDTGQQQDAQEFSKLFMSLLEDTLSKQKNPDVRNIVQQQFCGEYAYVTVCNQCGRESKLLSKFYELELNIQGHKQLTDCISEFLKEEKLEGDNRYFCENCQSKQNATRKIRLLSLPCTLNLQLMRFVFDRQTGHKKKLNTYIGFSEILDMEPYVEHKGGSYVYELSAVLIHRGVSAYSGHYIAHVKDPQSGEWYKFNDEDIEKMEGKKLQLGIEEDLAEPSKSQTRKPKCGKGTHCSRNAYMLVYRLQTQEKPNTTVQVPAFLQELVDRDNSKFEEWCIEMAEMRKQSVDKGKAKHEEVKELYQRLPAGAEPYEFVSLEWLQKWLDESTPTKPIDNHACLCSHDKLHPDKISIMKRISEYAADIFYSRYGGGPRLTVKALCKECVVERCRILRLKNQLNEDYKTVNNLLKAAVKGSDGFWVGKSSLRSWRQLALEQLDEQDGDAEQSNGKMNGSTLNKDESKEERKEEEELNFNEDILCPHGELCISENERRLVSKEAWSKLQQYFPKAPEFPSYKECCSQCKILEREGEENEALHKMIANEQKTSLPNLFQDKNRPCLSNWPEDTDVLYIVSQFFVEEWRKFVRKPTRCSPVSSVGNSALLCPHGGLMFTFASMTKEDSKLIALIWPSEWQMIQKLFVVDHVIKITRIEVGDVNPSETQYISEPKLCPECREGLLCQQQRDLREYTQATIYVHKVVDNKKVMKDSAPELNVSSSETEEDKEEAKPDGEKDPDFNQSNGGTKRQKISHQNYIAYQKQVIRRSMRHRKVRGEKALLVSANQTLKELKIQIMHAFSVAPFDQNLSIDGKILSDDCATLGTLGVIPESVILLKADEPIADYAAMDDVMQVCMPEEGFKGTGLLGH
How it was run: as §1

[5] = target: T4, USP5 (UniProt P45974)
T4 sequence (whole entry): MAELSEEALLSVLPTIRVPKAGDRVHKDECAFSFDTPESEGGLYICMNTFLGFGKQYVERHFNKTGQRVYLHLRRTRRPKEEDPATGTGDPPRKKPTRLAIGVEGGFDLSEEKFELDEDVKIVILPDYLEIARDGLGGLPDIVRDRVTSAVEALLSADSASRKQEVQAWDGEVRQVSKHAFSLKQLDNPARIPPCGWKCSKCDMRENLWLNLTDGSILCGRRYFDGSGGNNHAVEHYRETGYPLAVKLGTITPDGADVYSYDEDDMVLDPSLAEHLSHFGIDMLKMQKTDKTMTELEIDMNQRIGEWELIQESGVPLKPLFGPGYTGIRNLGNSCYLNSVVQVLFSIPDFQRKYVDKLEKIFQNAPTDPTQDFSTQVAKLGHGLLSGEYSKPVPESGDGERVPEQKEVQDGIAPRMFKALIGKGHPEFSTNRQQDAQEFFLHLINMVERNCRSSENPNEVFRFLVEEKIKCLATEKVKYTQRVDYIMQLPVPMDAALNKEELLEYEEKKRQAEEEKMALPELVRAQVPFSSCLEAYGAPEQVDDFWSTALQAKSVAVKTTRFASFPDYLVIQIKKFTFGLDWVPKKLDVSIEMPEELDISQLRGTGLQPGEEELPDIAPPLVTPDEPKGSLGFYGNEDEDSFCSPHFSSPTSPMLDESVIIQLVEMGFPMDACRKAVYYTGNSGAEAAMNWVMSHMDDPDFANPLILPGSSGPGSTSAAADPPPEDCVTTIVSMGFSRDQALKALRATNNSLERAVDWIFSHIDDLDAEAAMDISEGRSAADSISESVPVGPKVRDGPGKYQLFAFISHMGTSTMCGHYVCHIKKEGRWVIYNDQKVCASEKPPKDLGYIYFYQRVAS
How it was run: as §1

[6] = target: USP54 (UniProt Q70EL1)
How it was run: as §1

[7] = target: USP7 (UniProt Q93009)
How it was run: as §1

[8] = target: T5, USP8 (UniProt P40818)
T5 sequence (whole entry): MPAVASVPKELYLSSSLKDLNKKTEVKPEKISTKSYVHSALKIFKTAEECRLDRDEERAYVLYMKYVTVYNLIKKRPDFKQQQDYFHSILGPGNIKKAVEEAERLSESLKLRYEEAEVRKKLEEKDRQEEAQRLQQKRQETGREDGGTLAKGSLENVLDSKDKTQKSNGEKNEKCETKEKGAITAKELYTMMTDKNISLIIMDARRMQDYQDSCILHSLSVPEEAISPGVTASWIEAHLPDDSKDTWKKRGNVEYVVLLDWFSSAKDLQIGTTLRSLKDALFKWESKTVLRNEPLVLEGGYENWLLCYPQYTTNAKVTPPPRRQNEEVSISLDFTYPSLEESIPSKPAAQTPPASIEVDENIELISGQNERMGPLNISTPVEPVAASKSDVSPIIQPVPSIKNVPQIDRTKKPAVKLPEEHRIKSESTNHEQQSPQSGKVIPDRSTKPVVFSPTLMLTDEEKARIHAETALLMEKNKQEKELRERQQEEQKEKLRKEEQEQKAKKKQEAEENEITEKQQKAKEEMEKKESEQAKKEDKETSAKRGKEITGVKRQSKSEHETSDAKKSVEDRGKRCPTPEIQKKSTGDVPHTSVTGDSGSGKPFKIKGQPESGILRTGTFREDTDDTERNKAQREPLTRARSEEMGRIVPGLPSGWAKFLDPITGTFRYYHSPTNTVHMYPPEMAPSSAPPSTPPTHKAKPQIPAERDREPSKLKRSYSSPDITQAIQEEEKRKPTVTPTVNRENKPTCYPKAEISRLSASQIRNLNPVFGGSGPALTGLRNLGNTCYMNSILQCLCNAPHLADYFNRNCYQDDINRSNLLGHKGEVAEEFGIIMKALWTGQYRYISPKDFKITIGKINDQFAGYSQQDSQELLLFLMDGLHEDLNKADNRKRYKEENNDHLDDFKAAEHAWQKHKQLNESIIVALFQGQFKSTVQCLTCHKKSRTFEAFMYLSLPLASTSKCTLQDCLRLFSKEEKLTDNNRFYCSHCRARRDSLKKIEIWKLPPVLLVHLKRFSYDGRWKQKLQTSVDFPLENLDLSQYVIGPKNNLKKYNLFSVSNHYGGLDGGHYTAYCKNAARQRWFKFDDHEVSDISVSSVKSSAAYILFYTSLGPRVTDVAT
How it was run: as §1

[9] = target: USP9X (UniProt Q93008)
How it was run: as §1

[10] = target: UniProt O00487
How it was run: as §1

Measured: log2 ratio of Biotin-Ahx-Ub-VS probe labelling

Chain of USP46 (P62068 whole entry): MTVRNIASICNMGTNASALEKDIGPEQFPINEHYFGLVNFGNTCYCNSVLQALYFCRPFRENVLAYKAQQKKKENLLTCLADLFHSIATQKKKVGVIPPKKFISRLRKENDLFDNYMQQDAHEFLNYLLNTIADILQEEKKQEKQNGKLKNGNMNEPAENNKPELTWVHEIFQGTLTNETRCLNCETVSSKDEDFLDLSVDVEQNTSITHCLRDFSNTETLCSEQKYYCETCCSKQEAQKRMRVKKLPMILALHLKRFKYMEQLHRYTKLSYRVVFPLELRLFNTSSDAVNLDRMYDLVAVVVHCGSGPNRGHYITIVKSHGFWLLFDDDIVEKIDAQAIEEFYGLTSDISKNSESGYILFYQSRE
Chain of USP7 (Q93009 whole entry, looked up): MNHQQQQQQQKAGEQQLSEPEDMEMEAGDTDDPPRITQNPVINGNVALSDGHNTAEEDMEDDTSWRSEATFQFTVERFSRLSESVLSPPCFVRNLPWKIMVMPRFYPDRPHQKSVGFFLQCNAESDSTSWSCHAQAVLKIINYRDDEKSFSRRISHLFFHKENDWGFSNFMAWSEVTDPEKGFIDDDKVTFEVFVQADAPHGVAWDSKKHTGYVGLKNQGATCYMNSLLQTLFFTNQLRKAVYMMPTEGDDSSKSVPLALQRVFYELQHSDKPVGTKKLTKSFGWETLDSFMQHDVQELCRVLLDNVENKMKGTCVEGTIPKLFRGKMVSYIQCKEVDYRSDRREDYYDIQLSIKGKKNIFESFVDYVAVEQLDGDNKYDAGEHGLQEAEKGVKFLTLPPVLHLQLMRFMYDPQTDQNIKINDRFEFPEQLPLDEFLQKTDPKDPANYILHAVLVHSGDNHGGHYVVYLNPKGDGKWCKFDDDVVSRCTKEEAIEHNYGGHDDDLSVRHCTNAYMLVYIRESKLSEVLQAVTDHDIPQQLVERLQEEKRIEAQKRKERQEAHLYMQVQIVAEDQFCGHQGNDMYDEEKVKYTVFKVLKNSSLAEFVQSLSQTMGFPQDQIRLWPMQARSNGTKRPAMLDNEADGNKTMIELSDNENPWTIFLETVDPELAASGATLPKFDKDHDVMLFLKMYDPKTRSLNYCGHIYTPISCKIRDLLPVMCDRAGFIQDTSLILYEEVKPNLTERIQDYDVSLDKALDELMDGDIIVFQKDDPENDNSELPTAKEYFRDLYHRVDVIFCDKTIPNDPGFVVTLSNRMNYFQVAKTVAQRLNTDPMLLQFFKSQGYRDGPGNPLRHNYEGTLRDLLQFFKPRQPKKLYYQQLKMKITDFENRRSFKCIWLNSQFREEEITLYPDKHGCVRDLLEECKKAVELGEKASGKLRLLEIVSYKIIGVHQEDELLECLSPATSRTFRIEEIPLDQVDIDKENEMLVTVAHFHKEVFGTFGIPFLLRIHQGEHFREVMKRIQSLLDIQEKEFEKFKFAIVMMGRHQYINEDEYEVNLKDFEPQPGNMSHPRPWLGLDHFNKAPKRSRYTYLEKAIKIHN
Chain of USP54 (Q70EL1 whole entry): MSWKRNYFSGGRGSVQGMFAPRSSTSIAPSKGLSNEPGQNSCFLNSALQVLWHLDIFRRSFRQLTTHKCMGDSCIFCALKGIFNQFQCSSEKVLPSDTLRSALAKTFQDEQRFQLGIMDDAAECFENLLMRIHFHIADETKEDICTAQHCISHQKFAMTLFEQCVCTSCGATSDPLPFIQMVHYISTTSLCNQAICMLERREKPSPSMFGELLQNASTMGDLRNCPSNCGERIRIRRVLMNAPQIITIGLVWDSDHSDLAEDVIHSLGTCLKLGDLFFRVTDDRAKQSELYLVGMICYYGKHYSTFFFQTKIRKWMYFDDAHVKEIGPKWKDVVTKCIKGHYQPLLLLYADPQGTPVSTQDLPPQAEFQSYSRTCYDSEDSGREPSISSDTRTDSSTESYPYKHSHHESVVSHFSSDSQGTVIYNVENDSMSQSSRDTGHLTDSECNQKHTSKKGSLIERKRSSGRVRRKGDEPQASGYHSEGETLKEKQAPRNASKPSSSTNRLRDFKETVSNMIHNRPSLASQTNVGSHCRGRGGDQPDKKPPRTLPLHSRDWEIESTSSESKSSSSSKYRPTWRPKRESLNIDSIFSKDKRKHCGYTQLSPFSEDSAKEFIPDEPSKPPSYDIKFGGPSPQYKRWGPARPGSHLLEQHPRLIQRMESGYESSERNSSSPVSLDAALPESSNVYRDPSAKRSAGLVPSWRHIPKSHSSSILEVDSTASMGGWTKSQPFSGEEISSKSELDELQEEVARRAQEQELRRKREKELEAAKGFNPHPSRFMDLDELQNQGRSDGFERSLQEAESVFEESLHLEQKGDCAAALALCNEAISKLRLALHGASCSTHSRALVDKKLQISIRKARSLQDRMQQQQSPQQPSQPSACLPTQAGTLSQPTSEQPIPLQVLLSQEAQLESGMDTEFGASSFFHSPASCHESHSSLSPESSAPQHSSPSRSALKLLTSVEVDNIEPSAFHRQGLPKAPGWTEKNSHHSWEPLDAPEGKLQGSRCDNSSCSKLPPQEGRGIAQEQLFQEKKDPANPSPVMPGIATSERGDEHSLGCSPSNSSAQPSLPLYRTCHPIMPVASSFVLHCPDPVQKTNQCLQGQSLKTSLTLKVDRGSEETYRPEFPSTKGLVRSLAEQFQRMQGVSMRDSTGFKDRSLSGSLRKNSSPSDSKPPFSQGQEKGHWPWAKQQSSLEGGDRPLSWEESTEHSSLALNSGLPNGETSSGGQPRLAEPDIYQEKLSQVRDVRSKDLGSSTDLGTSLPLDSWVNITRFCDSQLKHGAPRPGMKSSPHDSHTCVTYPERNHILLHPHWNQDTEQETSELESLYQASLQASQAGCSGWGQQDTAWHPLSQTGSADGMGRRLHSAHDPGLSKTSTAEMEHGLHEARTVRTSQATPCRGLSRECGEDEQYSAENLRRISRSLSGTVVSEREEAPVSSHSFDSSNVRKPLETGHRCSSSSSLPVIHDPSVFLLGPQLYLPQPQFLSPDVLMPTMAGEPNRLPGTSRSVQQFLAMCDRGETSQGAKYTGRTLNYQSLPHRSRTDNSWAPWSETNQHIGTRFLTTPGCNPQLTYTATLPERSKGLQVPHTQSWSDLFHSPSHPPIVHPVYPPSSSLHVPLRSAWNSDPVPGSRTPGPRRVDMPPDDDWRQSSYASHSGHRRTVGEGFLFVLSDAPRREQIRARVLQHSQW
Chain of UniProt O00487 (O00487 whole entry): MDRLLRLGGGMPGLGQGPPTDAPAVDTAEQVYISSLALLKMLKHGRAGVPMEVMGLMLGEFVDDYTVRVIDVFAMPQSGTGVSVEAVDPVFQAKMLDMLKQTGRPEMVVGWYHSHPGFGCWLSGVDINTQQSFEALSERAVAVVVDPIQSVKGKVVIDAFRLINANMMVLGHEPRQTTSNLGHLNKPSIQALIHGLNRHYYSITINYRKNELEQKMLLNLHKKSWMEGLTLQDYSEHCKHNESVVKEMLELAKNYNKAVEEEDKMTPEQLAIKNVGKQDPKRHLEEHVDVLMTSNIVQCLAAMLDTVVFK

O=C(CCl)Nc1cc2c(cc1Cl)OCCO2
active: [4] -1.05
inactive: [1] 0.233 | [2] 0.0711 | [3] -0.426 | [5] 0.0658 | [6] 0.291 | [7] -0.216 | [8] -0.226 | [9] -0.246 | [10] -0.0671
